Reference: PubChem BioAssay (NCI)
Compounds without any hit were thinned out: in the full panel of roughly 79,000, 15% have a hit. Rule as the data show it: active = growth inhibition above about 70%; inactive = the rest.

Experiments:
[1] = NCI Yeast Anticancer Drug Screen. Data for the rad50 strain (AID 155);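 also: 0% = growth of vehicle-only cultures of the same strain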; settings: S. cerevisiae rad50 strain growth inhibition; at 50.0 µM; hits give high values
Summary of the method: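 Genetically altered yeast (DNA repair pathway); compound treatment; growth inhibition vs vehicle ctrl.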

[2] = NCI Yeast Anticancer Drug Screen. Data for the mec2-1 strain (AID 157); settings: S. cerevisiae mec2-1 strain, at 50.0 µM, hits give high values
Summary of the method: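 Yeast mec2-1 mutant treated with compound. Readout: growth inhibition vs vehicle controls.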

[3] = NCI Yeast Anticancer Drug Screen. Data for the sgs1 mgt1 strain (AID 161);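 also: 0% = growth of cultures given vehicle only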; settings: S. cerevisiae sgs1 mgt1 strain, at 50.0 µM, hits give high values
Summary of the method: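 Genetically altered yeast, compound exposure, growth inhibition relative to vehicle.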

[4] = NCI Yeast Anticancer Drug Screen. Data for the cln2 rad14 strain (AID 165);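 also: 0% = growth equal to vehicle treated cultures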; settings: S. cerevisiae cln2 rad14 strain, at 50.0 µM, hits give high values
Summary of the method: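 cln2 rad14 yeast strain; compound exposure; growth inhibition read vs vehicle controls.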

[5] = NCI Yeast Anticancer Drug Screen. Data for the bub3 strain (AID 167); settings: S. cerevisiae bub3 mutant strain, at 50.0 µM, hits give high values
Summary of the method: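 Yeast carrying a defined mutation is treated with each compound, and growth is compared with that of vehicle-exposed cells to give inhibition.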

[6] = NCI Yeast Anticancer Drug Screen. Data for the mlh1 rad18 strain (AID 175); settings: S. cerevisiae mlh1 rad18 strain growth inhibition; at 50.0 µM; hits give high values
Summary of the method: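 Yeast w/ defined DNA-repair lesions; compound exposure; growth vs vehicle controls → % inhibition.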

Measured: growth inhibition

OC1COC(O)(CNCCc2c[nH]c3ccc(OCc4ccccc4)cc23)C(O)C1O (stereo unspecified)
inactive: [1] -25.5% | [2] 7.25% | [3] -18.2% | [4] -49.7% | [5] -20.7% | [6] 19.1%

O=C1CSc2ccnc(=O)n21
inactive: [1] -0.1% | [2] -10% | [3] 16.7% | [4] 11.1% | [5] -9.8% | [6] -8.1%

Cc1ccc(S(=O)(=O)CCN2CCCC2)cc1
inactive: [1] -3.85% | [2] -14.7% | [3] -5.6% | [4] -47.2% | [5] 7.95% | [6] -9.55%

C=CCOC(=O)CC
inactive: [1] 5.95% | [2] -13.2% | [3] -13% | [4] -6.05% | [5] -15.4% | [6] -10%

NC(=O)c1ccc(Cl)c([N+](=O)[O-])c1
inactive: [1] 8.2% | [2] 2.85% | [3] -7.3% | [4] 6.45% | [5] -31.3% | [6] 2.15%

C/C(=C1\C(=O)Nc2ccccc21)c1cccnc1
inactive: [1] -8.2% | [2] -9.25% | [3] -9.5% | [4] 11.3% | [5] -10.4% | [6] -7.55%

Cc1cccc(C(C)(O)c2cnc(C)n2Cc2ccccc2)c1 (stereo unspecified)
inactive: [1] 5.1% | [2] 14.2% | [3] 10.8% | [4] 18.8% | [5] 9.35% | [6] 15.2%

CSc1ccc(C(=O)c2ccc(SC)cc2)cc1
inactive: [1] 5.65% | [2] 15.8% | [3] 16.2% | [4] -12.8% | [5] -4.25% | [6] -17.2%

COc1ccc2[nH]cc(CN3CCC(CO)(c4ccccc4)CC3)c2c1
inactive: [1] 13.4% | [2] 1.2% | [3] -16.4% | [4] 6.9% | [5] 5.95% | [6] 3.55%

O=c1cc(-c2ccccc2)c2cc3c(=O)ccoc3cc2o1
inactive: [1] 12.8% | [2] 27.1% | [3] 12% | [4] 14.9% | [5] -1.55% | [6] 0.95%

S=c1ccc2ccccc2[nH]1
inactive: [1] -16.9% | [2] -8.15% | [3] -0.75% | [4] -13% | [5] -16.1% | [6] -13.8%

O=C1C=CC(=O)N1Cc1ccco1
inactive: [1] -3.7% | [2] -16.8% | [3] 5.9% | [4] 8.5% | [5] 10.1% | [6] -16.6%

Cc1ncc(Cl)c2cc3ccccc3cc12
inactive: [1] -2.4% | [2] 2.1% | [3] -0.7% | [4] -24.6% | [5] -3.25% | [6] -7.55%

O=C(O)C1CC2CC2C1 (stereo unspecified)
inactive: [1] 2.6% | [2] 12% | [3] -2.8% | [4] 9.9% | [5] 16.1% | [6] 9.1%

CN(C)C(=N)N=C(N)N
inactive: [1] -23.2% | [2] -30.1% | [3] -27.6% | [4] -1.8% | [5] -42.9% | [6] -21.1%

CCCOC(C)OCCC#CCC(C)OC(=O)CC(Cl)(Cl)Cl (stereo unspecified)
inactive: [1] -13.8% | [2] -21.4% | [3] 10.7% | [4] -5.35% | [5] -16.1% | [6] -9.35%

CCOC(=O)C12CCC(=O)CC1(O)CCC1(C2)OCCCO1 (stereo unspecified)
inactive: [1] 10.1% | [2] -15.9% | [3] -17.9% | [4] -21.8% | [5] 10.9% | [6] 3.85%

Cc1c(/C=C\C(=O)c2ccccc2)c2ccccc2n1C
inactive: [1] 12.7% | [2] -18.6% | [3] 2.2% | [4] -21.6% | [5] -15.2% | [6] 1.15%

CC(=O)NCC(=O)c1ccccc1
inactive: [1] 12.5% | [2] -2.4% | [3] 3.75% | [4] -7.1% | [5] -6.35% | [6] 9.5%

COC(=O)c1cc(C(=O)OC)c(C/C(=N/NC(N)=S)C(=O)Nc2ccc(Cl)c(Cl)c2)nc1C/C(=N/NC(N)=S)C(=O)Nc1ccc(Cl)c(Cl)c1
inactive: [1] 28.4% | [2] 14.9% | [3] 7.1% | [4] 34.2% | [5] 32.7% | [6] 44%

O=C(O)c1ccc2c3ccc(C(=O)O)c4c(C(=O)O)ccc(c5ccc(C(=O)O)c1c25)c43
inactive: [1] -21.1% | [2] -33.5% | [3] -17.5% | [4] -0.25% | [5] -19.6% | [6] -19.1%

Cc1cc2ncn(CO)c2cc1C
inactive: [1] -4.5% | [2] -0.2% | [3] 18.8% | [4] -7.4% | [5] 20% | [6] 0.75%

CN1CN(C(=O)N2CN(C)C(=O)N(C)C2)CN(C)C1=O
inactive: [1] -10.8% | [2] -13.6% | [3] -23.6% | [4] 3.45% | [5] -14.2% | [6] -37.4%

CCOC(=O)[n+]1c(C)ccc2ccccc21
inactive: [1] -20% | [2] -10.9% | [3] -9.55% | [4] -23.8% | [5] 11% | [6] -13.8%

CC(=O)c1cccc2cc(CC(=O)c3ccccc3)c(=O)oc12
inactive: [1] 12.2% | [2] 5.6% | [3] 6.4% | [4] -33.1% | [5] 11.1% | [6] 1.35%

CCCCN=C=C(c1ccccc1)c1ccccc1
inactive: [1] 22% | [2] 12.5% | [3] -0.85% | [4] -35.8% | [5] -7.75% | [6] -15.1%

Cc1cc(=O)n2c(n1)sc1ccc3ccccc3c12
inactive: [1] 12% | [2] -11.8% | [3] 3.1% | [4] 12.8% | [5] -12.8% | [6] 33.9%

O=C(O)C1CSCN1 (stereo unspecified)
inactive: [1] -3.85% | [2] -22.9% | [3] -3.2% | [4] 1.1% | [5] 1% | [6] 18.3%

Cc1ccnc(NC(NC(=O)c2ccccc2)(C(F)(F)F)C(F)(F)F)c1
inactive: [1] 4.75% | [2] 3.5% | [3] 12.8% | [4] 23.2% | [5] -8.05% | [6] -39.5%

CCCCCC(=O)/C=C/CC(CCCCCCC#N)C(CC(OC)OC)[N+](=O)[O-] (stereo unspecified)
inactive: [1] -42.2% | [2] -24.2% | [3] 0.9% | [4] 14.3% | [5] -1.75% | [6] -37.4%

O=C1C(=O)c2ccccc2C(O)=C1CC=C(Cl)Cl
inactive: [1] -3.9% | [2] 5.5% | [3] -5.6% | [4] -33.1% | [5] 29.9% | [6] -33.6%

COc1cc(/C=C/C(=O)OC2C(O)C3CC(OC(=O)c4cc(OC)c(OC)c(OC)c4)CC2N3C)cc(OC)c1OC (stereo unspecified)
inactive: [1] 0.55% | [2] -21.6% | [3] 7.6% | [4] 6.15% | [5] -7.95% | [6] -4.95%

CC(=O)CC(=O)N1CCC(C)CC1
inactive: [1] 20.4% | [2] -24.9% | [3] -16.4% | [4] 27.6% | [5] -14.1% | [6] -10.2%

Cc1cccc2cc3ccc4ccccc4c3cc12
inactive: [1] 29.7% | [2] 13.8% | [3] 21.9% | [4] 14.8% | [5] 4.1% | [6] 20.6%

COCCCNc1ncnc2c1cnn2-c1ccc(Cl)cc1
inactive: [1] -1.3% | [2] -4.75% | [3] -0.25% | [4] 9.8% | [5] -9.45% | [6] -4.45%

Cc1cc(N(CCC#N)CCC#N)ccc1/C(N=Nc1cccc(Cl)c1)=N/NC(=O)c1cc(Cl)ccc1O
inactive: [1] 21% | [2] 4.9% | [3] 26.8% | [4] 10.3% | [5] 33.6% | [6] -59.4%

CCCCCCC(C#N)(CCN(C)C)c1ccccc1 (stereo unspecified)
inactive: [1] 15.4% | [2] 18.7% | [3] 14.3% | [4] -8% | [5] 50.1% | [6] 22.8%

N=C(N)c1ccc(NC(=O)c2ccc(C(=O)Nc3ccc(C(=N)N)cc3)c(N)c2)cc1
inactive: [1] 9.9% | [2] 18.1% | [3] -7.6% | [4] -7.85% | [5] -1.95% | [6] -7.3%

Cc1cc2c(=O)c3ccccc3[nH]c2c(C(=O)O)c1C
inactive: [1] 5.35% | [2] 0.85% | [3] 8.25% | [4] 10.2% | [5] -14.7% | [6] 38.2%

CC(C)(C(=O)c1cccnc1)c1cccnc1
inactive: [1] 4.25% | [2] -9.25% | [3] 17.1% | [4] 2.3% | [5] 17.1% | [6] 12.7%

O=[N+]([O-])c1ccc(CSc2ncnc3c2ncn3C2OC(CO)C(O)C2O)cc1 (stereo unspecified)
inactive: [1] 10.7% | [2] 22.6% | [3] 9.5% | [4] -7.35% | [5] -4.05% | [6] -17.4%
